# Laboratory results published in PubChem BioAssay (NCATS).
# Records with an inconclusive call do not appear. Unmarked numbers belong to inactive results. The source made the active and inactive calls. Calls come from the whole dose curve; as a rule, active = well fitted activation curve with a large enough effect; inconclusive = small, poorly fitted or top-dose-only effect; inactive = flat fitted curve, though single readings scatter. Square brackets hold non-standard residues; d marks the D form. Peptide text beside a SMILES is read from it. ξ: configuration not given here. ξL = CC(C)CC(N)C(=O)O
# Assay: qHTS for Hypoxia signaling pathway (HIF-1) agonists against the NCATS CANVASS Library (AID 1347375); note: 0% is about no effect
# Conditions: HRE-bla ME-180 cells, HIF-1 beta-lactamase reporter, 17 h; series mostly up to 38.3 µM; activation: at the top concentration
# Summary of the method: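 ME-180 HRE-bla reporter cells; 2,000/well, 0.5% dialyzed FBS; cpd added after 5 h, 17 h 37C/5% CO2; CCF4-AM 2 h RT; FRET 460/530 nm; CellTiter-Glo viability same wells, 30 min.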
SMILES,activation,outcome
O[C@H]1C=C2[C@H]3CN(Cc4cc5c(cc43)OCO5)[C@H]2C[C@@H]1O,1.21%,
CC[C@@H](c1cc(OC)c(OC)cc1OC)[C@H](C)[C@@H](/C(C)=C/c1cc(OC)c(OC)cc1OC)c1cc(OC)c(OC)cc1OC,,inactive
C/C=C/c1cc2c(c(=O)o1)C(=O)[C@@H](O)[C@H](C)O2,23.1%,
CC[C@@H](C)[C@H]1NC(=O)C(CC(C)C)NC(=O)[C@@H](CC(C)C)NC(=O)[C@H](Cc2c[nH]c3ccccc23)NC(=O)CNC(=O)[C@@H](CC(N)=O)NC1=O (stereo partly drawn) (cyclo(GW[dL][ξL][dI][dN])),10%,
CN1CCc2cc3c(c4c2C1(C)C(=O)c1cc(O)ccc1-4)OCO3 (configuration not stated),2.04%,
COc1cc2c(cc1OC)[C@@H](c1ccc3c(c1)OCO3)C(C)[C@@H](C)C2=O (some centres not stated),12.2%,
CC(C)[C@@H]1CC(=O)c2coc3c2[C@H]1C[C@@H](C)C3=O,2.53%,
COc1cc2oc3ccccc3c(=O)c2cc1OC,8.39% [at 76 µM],
COC(=O)[C@@]1(C)CCC[C@]2(C)c3cc(OC)ccc3CC[C@@H]12,1.41%,
COc1cc2ccc(=O)oc2c(O)c1O[C@@H]1O[C@H](CO)[C@@H](O)[C@H](O)[C@H]1O,13.1% [at 22.9 µM],
CC[C@H]1[C@@H](C)[C@@H](c2cc(OC)c(OC)cc2OC)[C@H](C)[C@@H](c2cc(OC)c(OC)cc2OC)[C@@]12C=C(OC)C(=O)C=C2OC,-1.1%,
C=C1C[C@H]2O[C@@H]3[C@@H]4[C@H](CC[C@@](C)(O)[C@@H]42)[C@H](C)COC3(C)[C@@H](OC(=O)CCCCCCC)C[C@H]1O (some centres not stated),1.73%,
